The campaign covered roughly 5,500 compounds. About 2,000 (36%) were called active. Not shown: some 18% with an inconclusive outcome. No stated cut-off is given here; in the data, active means normalized growth mostly below about 0.91 (no sharp cut-off); inconclusive means no clear call, values can overlap the other calls; inactive means mostly above about 0.92. Some of the results follow.
Test: chemical genetic growth profiling, strain panel (AID 1159580);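 further: tested at 20 µM; growth read once vehicle control cultures reached saturation at 30 °C; 1 = growth at the plate median or of vehicle wells; lower values mean less growth of the strain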
Settings: growth OD
[1] = S. cerevisiae deletion strains, locus YDL101C, strain DUN1, hits give low values
[2] = S. cerevisiae deletion strains, locus YHR030C, strain SLT2, hits give low values
[3] = S. cerevisiae deletion strains, locus YAR019C, strain CDC15, hits give low values
[4] = S. cerevisiae deletion strains, locus YBL105C, strain PKC1, hits give low values
[5] = S. cerevisiae deletion strains, locus YBR135W, strain CKS1, hits give low values
[6] = S. cerevisiae deletion strains, locus YBR160W, strain CDC28, hits give low values
[7] = S. cerevisiae deletion strains, locus YDL017W, strain CDC7, hits give low values
[8] = S. cerevisiae deletion strains, locus YDL028C, strain MPS1, hits give low values
[9] = S. cerevisiae deletion strains, locus YDL108W, strain KIN28, hits give low values
[10] = S. cerevisiae deletion strains, locus YDL132W, strain cdc53, hits give low values
[11] = S. cerevisiae deletion strains, locus YDL214C, strain PRR2, hits give low values
[12] = S. cerevisiae deletion strains, locus YDR052C, strain DBF4, hits give low values
[13] = S. cerevisiae deletion strains, locus YDR054C, strain cdc34, hits give low values
[14] = S. cerevisiae deletion strains, locus YDR226W, strain ADK1, hits give low values
[15] = S. cerevisiae deletion strains, locus YDR477W, strain SNF1, hits give low values
[16] = S. cerevisiae deletion strains, locus YER123W, strain YCK3, hits give low values
[17] = S. cerevisiae deletion strains, locus YER133W, strain GLC7, hits give low values
[18] = S. cerevisiae deletion strains, locus YFL009W, strain cdc4, hits give low values
[19] = S. cerevisiae deletion strains, locus YFL029C, strain CAK1, hits give low values
[20] = S. cerevisiae deletion strains, locus YFR003C, strain YPI1, hits give low values
[21] = S. cerevisiae deletion strains, locus YFR019W, strain FAB1, hits give low values
[22] = S. cerevisiae deletion strains, locus YGR040W, strain KSS1, hits give low values
[23] = S. cerevisiae deletion strains, locus YGR052W, strain FMP48, hits give low values
[24] = S. cerevisiae deletion strains, locus YGR092W, strain DBF2, hits give low values
[25] = S. cerevisiae deletion strains, locus YHR079C, strain IRE1, hits give low values
[26] = S. cerevisiae deletion strains, locus YHR082C, strain KSP1, hits give low values
[27] = S. cerevisiae deletion strains, locus YHR205W, strain SCH9, hits give low values
[28] = S. cerevisiae deletion strains, locus YIL147C, strain SLN1, hits give low values
[29] = S. cerevisiae deletion strains, locus YJL095W, strain BCK1, hits give low values
[30] = S. cerevisiae deletion strains, locus YJL157C, strain FAR1, hits give low values
[31] = S. cerevisiae deletion strains, locus YJR016C, strain ILV3, hits give low values
[32] = S. cerevisiae deletion strains, locus YJR066W, strain TOR1 (second series), hits give low values
[33] = S. cerevisiae deletion strains, locus YJR066W, strain TOR1, hits give low values
[34] = S. cerevisiae deletion strains, locus YKL048C, strain ELM1, hits give low values
[35] = S. cerevisiae deletion strains, locus YKL067W, strain YNK1, hits give low values
[36] = S. cerevisiae deletion strains, locus YKL101W, strain HSL1, hits give low values
[37] = S. cerevisiae deletion strains, locus YKL203C, strain TOR2, hits give low values
[38] = S. cerevisiae deletion strains, locus YLR113W, strain HOG1, hits give low values
[39] = S. cerevisiae deletion strains, locus YLR133W, strain CKI1, hits give low values
[40] = S. cerevisiae deletion strains, locus YLR403W, strain SFP1, hits give low values
[41] = S. cerevisiae deletion strains, locus YML070W, strain DAK1, hits give low values
[42] = S. cerevisiae deletion strains, locus YMR001C, strain CDC5, hits give low values
[43] = S. cerevisiae deletion strains, locus YMR205C, strain PFK2 (second series), hits give low values
[44] = S. cerevisiae deletion strains, locus YNL006W, strain LST8, hits give low values
[45] = S. cerevisiae deletion strains, locus YNL020C, strain ARK1, hits give low values
[46] = S. cerevisiae deletion strains, locus YNL161W, strain CBK1, hits give low values
[47] = S. cerevisiae deletion strains, locus YNL183C, strain NPR1, hits give low values
[48] = S. cerevisiae deletion strains, locus YNL207W, strain RIO2, hits give low values
[49] = S. cerevisiae deletion strains, locus YNL307C, strain MCK1 (second series), hits give low values
[50] = S. cerevisiae deletion strains, locus YOL078W, strain AVO1, hits give low values
[51] = S. cerevisiae deletion strains, locus YOL136C, strain PFK27, hits give low values
[52] = S. cerevisiae deletion strains, locus YOR061W, strain CKA2, hits give low values
[53] = S. cerevisiae deletion strains, locus YOR119C, strain RIO1, hits give low values
[54] = S. cerevisiae deletion strains, locus YOR231W, strain MKK1, hits give low values
[55] = S. cerevisiae deletion strains, locus YPL031C, strain PHO85, hits give low values
[56] = S. cerevisiae deletion strains, locus YPL153C, strain RAD53, hits give low values
[57] = S. cerevisiae deletion strains, locus YPL204W, strain HRR25, hits give low values
[58] = S. cerevisiae deletion strains, locus YPL209C, strain IPL1, hits give low values
[59] = S. cerevisiae deletion strains, locus YPL256C, strain CLN2, hits give low values
[60] = S. cerevisiae deletion strains, locus YPR025C, strain CCL1, hits give low values
[61] = S. cerevisiae deletion strains, locus YPR106W, strain ISR1, hits give low values
[62] = S. cerevisiae deletion strains, locus YPR111W, strain DBF20, hits give low values
[63] = S. cerevisiae deletion strains, strain NNK1, hits give low values
[64] = S. cerevisiae deletion strains, strain TSCII, hits give low values

Measured: normalized growth

COc1cccc(CC(=O)NN)c1
inactive: S. cerevisiae deletion strains, locus YAL013W, strain DEP1, hits give low values 0.982 | S. cerevisiae deletion strains, locus YBR229C, strain ROT2, hits give low values 1.02 | [1] 1.05 | S. cerevisiae deletion strains, locus YDL134C, strain PPH21, hits give low values 0.995 | S. cerevisiae deletion strains, locus YDR150W, strain NUM1, hits give low values 1.03 | S. cerevisiae deletion strains, locus YEL061C, strain CIN8, hits give low values 1 | S. cerevisiae deletion strains, locus YGR078C, strain PAC10, hits give low values 1.04 | S. cerevisiae deletion strains, locus YGR229C, strain SMI1, hits give low values 0.999 | [2] 1.06 | S. cerevisiae deletion strains, locus YHR087W, strain rtc3, hits give low values 0.971 | S. cerevisiae deletion strains, locus YJL187C, strain SWE1, hits give low values 0.981 | S. cerevisiae deletion strains, locus YJR043C, strain POL32, hits give low values 1.02 | S. cerevisiae deletion strains, locus YJR075W, strain HOC1, hits give low values 0.991 | S. cerevisiae deletion strains, locus YKL190W, strain CNB1, hits give low values 1 | S. cerevisiae deletion strains, locus YLR039C, strain RIC1, hits give low values 1.02 | S. cerevisiae deletion strains, locus YLR058C, strain SHM2 (second series), hits give low values 0.987 | S. cerevisiae deletion strains, locus YLR085C, strain ARP6, hits give low values 0.995 | S. cerevisiae deletion strains, locus YLR262C, strain YPT6, hits give low values 0.98 | S. cerevisiae deletion strains, locus YML094W, strain GIM5, hits give low values 0.982 | S. cerevisiae deletion strains, locus YMR219W, strain ESC1, hits give low values 0.986 | S. cerevisiae deletion strains, locus YMR263W, strain SAP30, hits give low values 1 | S. cerevisiae deletion strains, locus YMR307W, strain GAS1, hits give low values 0.987 | S. cerevisiae deletion strains, locus YNL153C, strain GIM3, hits give low values 1.04 | S. cerevisiae deletion strains, locus YNL298W, strain CLA4 (second series), hits give low values 1.02 | S. cerevisiae deletion strains, locus YNL322C, strain KRE1, hits give low values 1.01 | S. cerevisiae deletion strains, locus YNR030W, strain Alg12, hits give low values 0.986 | S. cerevisiae deletion strains, locus YPL055C, strain LGE1, hits give low values 0.96 | S. cerevisiae deletion strains, locus YPL241C, strain CIN2, hits give low values 1.01 | S. cerevisiae deletion strains, locus YPR135W, strain CTF4, hits give low values 1.04 | S. cerevisiae strains, strain wild type, hits give low values 1.02

CSC(SC)=C(C#N)C(=O)c1ccccc1Cl
active: [3] 0.422 | [4] 0.636 | [5] 0.816 | [1] 0.583 | [10] 0.626 | [11] 0.135 | [12] 0.826 | [13] 0.507 | [15] 0.134 | [16] 0.114 | [17] 0.116 | [18] 0.707 | [19] 0.326 | [21] 0.105 | [22] 0.13 | [23] 0.144 | [24] 0.118 | [2] 0.118 | [25] 0.134 | [26] 0.133 | [27] 0.0151 | [29] 0.119 | [30] 0.121 | [31] 0.863 | [32] 0.105 | [33] 0.105 | [34] 0.182 | [35] 0.163 | [36] 0.153 | [37] 0.0997 | [38] 0.147 | [39] 0.132 | [40] 0.0452 | [41] 0.113 | [42] 0.732 | [43] 0.179 | [44] 0.304 | [45] 0.115 | [46] 0.661 | [47] 0.133 | [48] 0.355 | [49] 0.106 | [50] 0.573 | [51] 0.101 | [52] 0.122 | [53] 0.125 | [54] 0.127 | [55] 0.108 | [56] 0.121 | [57] 0.117 | [58] 0.774 | [59] 0.161 | [60] 0.723 | [63] 0.342 | [64] 0.434
inactive: [6] 0.937 | [7] 0.911 | [8] 0.934 | [9] 0.927 | [14] 0.911 | [20] 0.915 | [28] 0.937 | [61] 0.936 | [62] 0.934

COc1cccc(C(=O)C(C#N)=C(SC)SC)c1
active: [3] 0.875 | [4] 0.88 | [5] 0.87 | S. cerevisiae deletion strains, locus YBR136W, strain MEC1, hits give low values 0.879 | [6] 0.878 | [7] 0.881 | [8] 0.884 | [1] 0.901 | [9] 0.894 | [10] 0.874 | [11] 0.429 | [12] 0.879 | [13] 0.855 | [14] 0.87 | [15] 0.393 | [16] 0.256 | [17] 0.295 | [18] 0.869 | [19] 0.872 | [20] 0.88 | [21] 0.287 | S. cerevisiae deletion strains, locus YFR028C, strain CDC14, hits give low values 0.868 | [22] 0.331 | [23] 0.294 | [24] 0.206 | [2] 0.192 | [25] 0.307 | [26] 0.298 | [27] 0.321 | [28] 0.885 | [29] 0.264 | [30] 0.37 | [31] 0.874 | [32] 0.275 | [33] 0.268 | [34] 0.45 | [35] 0.508 | [36] 0.434 | S. cerevisiae deletion strains, locus YKL193C, strain SDS22, hits give low values 0.886 | [37] 0.291 | [38] 0.324 | [39] 0.44 | [40] 0.265 | [41] 0.346 | [42] 0.876 | [43] 0.526 | S. cerevisiae deletion strains, locus YMR277W, strain FCP1, hits give low values 0.881 | [44] 0.887 | [45] 0.432 | [46] 0.871 | [47] 0.298 | [48] 0.88 | S. cerevisiae deletion strains, locus YNL222W, strain SSU72, hits give low values 0.891 | [49] 0.293 | [50] 0.868 | [51] 0.301 | [52] 0.423 | [53] 0.317 | [54] 0.366 | S. cerevisiae deletion strains, locus YOR329C, strain SCD5, hits give low values 0.872 | [55] 0.309 | [56] 0.387 | [57] 0.294 | [58] 0.877 | [59] 0.292 | [60] 0.875 | [64] 0.867
inactive: S. cerevisiae deletion strains, locus YJL128C, strain PBS2, hits give low values 0.89 | [61] 0.893 | [62] 0.902 | [63] 0.89

From PubChem BioAssay AID1159580 (chemical genetic matrix, 2015)
